From PubChem BioAssay (NCI)
The panel holds about 79,000 compounds, 15% with a hit somewhere; the sample as a whole holds those more often. Values without a mark were called inactive. Activity calls are given as the source filed them. Rule as the data show it: active = growth inhibition above about 70%; inactive = the rest.

assay: NCI Yeast Anticancer Drug Screen. Data for the mlh1 rad18 strain (AID 175); details: S. cerevisiae mlh1 rad18 strain growth inhibition; at 5.0 µM (retest, dose inferred, filed as 0.5); stronger effect = higher value
Summary of the method: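 Test agents were incubated with a yeast strain of defined genotype (DNA damage repair defect). Inhibition of growth was derived by comparison with vehicle-exposed cultures.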

Row | SMILES | growth inhibition
1 | CC(CN(C)C)C(=O)/C=C/c1ccc(Cl)c(Cl)c1 (stereo not drawn) | -7%
2 | CCCCCCNCCCNc1c2cc(OC)ccc2nc2cccc([N+](=O)[O-])c12 | 73% (active)
3 | C/C(=N/NC(=S)Nc1ccccc1C)c1ccccn1 | -15%
4 | O=C1/C(=C/c2ccc(Cl)c(Cl)c2)CNC/C1=C\c1ccc(Cl)c(Cl)c1 | 6%
5 | CC(C)OP(=O)(OC(C)C)C(=NCCO)NNc1ccc([N+](=O)[O-])cc1 | 48%
6 | N#CCC(=O)N/N=C(\c1ccccc1)C(c1ccccc1)C1(O)C(=O)Nc2c(Cl)ccc(Cl)c21 (stereo not drawn) | 6%
7 | CC(C)(CN1CCCCC1)C(=O)CC(SCCS(=O)(=O)O)c1ccccc1 (stereo not drawn) | 17%
8 | COC1=CCC23C(=O)C=CC(=O)C2(C1)C(=O)c1ccccc1C3=O (stereo not drawn) | 26%
9 | CCCCN(CCCC)c1ccc(N=Nc2ccc(S(=O)(=O)O)cc2)cc1 | 51%
10 | c1ccc2nc3c(nc2c1)sc1ccccc13 | -71%
11 | O=C1c2ccccc2-c2ccc(N=Cc3ccccc3)cc21 | -12%
12 | CNC(=S)N/N=C(/C)CCC/C(C)=N/NC(=S)NC | 55%
13 | Nc1ccc(/C=C/c2ccc3cccnc3c2)cc1 | 3%
14 | COc1ccc2c3c1OC(C)C31CC(=O)CCC1CC2 (stereo not drawn) | 12%
15 | CCOC(=O)Nc1ccc(C)c(NC(=O)OCC)c1 | 34%
16 | CCN(CC)CCNc1ccc2nc(C)n3c4ccc(OC)cc4c(=O)c1c23 | 29%
17 | C[N+](C)([O-])CCCNc1c2ccccc2nc2cccc([N+](=O)[O-])c12 | 81% (active)

Row | SMILES | growth inhibition
18 | O=C(c1cc(=O)c2ccc(O)cc2o1)c1ccc(Cl)cc1Cl | 37%
19 | CCCNC(=O)OCc1c(COC(=O)NCCC)c(-c2ccc(Cl)c(Cl)c2)n2c1CCC2 | 22%
20 | O=C(Cc1ccccc1)NN1C(=O)C(Cl)C1c1cc(Br)cc(Br)c1O (stereo not drawn) | 47%
21 | CCOC(=O)C(Cc1c2ccccc2cc2ccccc12)(NC(C)=O)C(=O)OCC | -11%
22 | O=[N+]([O-])/C=C/c1cc2ccc3ccccc3c2[nH]1 | 84% (active)
23 | Fc1ccc(Nc2ccc3ccccc3c2)cc1 | -3%
24 | O=S1(=O)CCC2=CC(C(F)(F)F)=CC(C(F)(F)F)=CN21 | 76% (active)
25 | O=C(Cc1ccccc1)NNc1nc(NNC(=O)c2ccncc2)nc(Nc2ccc([N+](=O)[O-])cc2)n1 | 7%
26 | CCCCS/C(=C(/C#N)C(N)=O)c1cc2c([nH]1)CCCC2 | 13%
27 | O=C(O)c1ccccc1C(=O)OC1CCc2ccccc2C1 (stereo not drawn) | -4%
28 | NC(=S)N/N=C1\c2ccccc2CCC1CCC1(O)CCc2ccccc2C1=O (stereo not drawn) | 0%
29 | Cc1cccc2c(Cl)c3cccc(C)c3nc12 | -16%
30 | CC(C)OC(=O)NNc1c(Cl)cc(Cl)cc1Cl | 10%
31 | Nc1ccc2c(c1)C(=O)c1c(F)cccc1-2 | -120%
32 | N#CSCC1COc2ccccc2O1 (stereo not drawn) | 5%
33 | Cc1ccc(S(=O)(=O)NC(=O)C2C(=O)CC3(CCCCC3)CC2=O)cc1 | 42%
34 | CC1=NN(C(=O)c2ccccc2O)C(=O)/C1=C/c1ccco1 | 27%

same assay, conditions: S. cerevisiae mlh1 rad18 strain growth inhibition; at 50.0 µM (retest, dose inferred, filed as 5.0); stronger effect = higher value

Row | SMILES | growth inhibition
35 | CC(CN(C)C)C(=O)/C=C/c1ccc(Cl)c(Cl)c1 (stereo not drawn) | -21%
36 | CCCCCCNCCCNc1c2cc(OC)ccc2nc2cccc([N+](=O)[O-])c12 | 97% (active)
37 | C/C(=N/NC(=S)Nc1ccccc1C)c1ccccn1 | -1%
38 | O=C1/C(=C/c2ccc(Cl)c(Cl)c2)CNC/C1=C\c1ccc(Cl)c(Cl)c1 | 86% (active)
39 | CC(C)OP(=O)(OC(C)C)C(=NCCO)NNc1ccc([N+](=O)[O-])cc1 | 96% (active)
40 | N#CCC(=O)N/N=C(\c1ccccc1)C(c1ccccc1)C1(O)C(=O)Nc2c(Cl)ccc(Cl)c21 (stereo not drawn) | -6%
41 | CC(C)(CN1CCCCC1)C(=O)CC(SCCS(=O)(=O)O)c1ccccc1 (stereo not drawn) | -1%
42 | COC1=CCC23C(=O)C=CC(=O)C2(C1)C(=O)c1ccccc1C3=O (stereo not drawn) | 84% (active)
43 | CCCCN(CCCC)c1ccc(N=Nc2ccc(S(=O)(=O)O)cc2)cc1 | 99% (active)
44 | c1ccc2nc3c(nc2c1)sc1ccccc13 | 14%
45 | O=C1c2ccccc2-c2ccc(N=Cc3ccccc3)cc21 | 46%
46 | CNC(=S)N/N=C(/C)CCC/C(C)=N/NC(=S)NC | 63%
47 | Nc1ccc(/C=C/c2ccc3cccnc3c2)cc1 | 20%
48 | COc1ccc2c3c1OC(C)C31CC(=O)CCC1CC2 (stereo not drawn) | 51%
49 | CCOC(=O)Nc1ccc(C)c(NC(=O)OCC)c1 | 78% (active)
50 | CCN(CC)CCNc1ccc2nc(C)n3c4ccc(OC)cc4c(=O)c1c23 | 56%
51 | C[N+](C)([O-])CCCNc1c2ccccc2nc2cccc([N+](=O)[O-])c12 | 95% (active)

Row | SMILES | growth inhibition
52 | O=C(c1cc(=O)c2ccc(O)cc2o1)c1ccc(Cl)cc1Cl | 96% (active)
53 | CCCNC(=O)OCc1c(COC(=O)NCCC)c(-c2ccc(Cl)c(Cl)c2)n2c1CCC2 | 62%
54 | O=C(Cc1ccccc1)NN1C(=O)C(Cl)C1c1cc(Br)cc(Br)c1O (stereo not drawn) | 94% (active)
55 | CCOC(=O)C(Cc1c2ccccc2cc2ccccc12)(NC(C)=O)C(=O)OCC | 35%
56 | O=[N+]([O-])/C=C/c1cc2ccc3ccccc3c2[nH]1 | 94% (active)
57 | Fc1ccc(Nc2ccc3ccccc3c2)cc1 | 69%
58 | O=S1(=O)CCC2=CC(C(F)(F)F)=CC(C(F)(F)F)=CN21 | 98% (active)
59 | O=C(Cc1ccccc1)NNc1nc(NNC(=O)c2ccncc2)nc(Nc2ccc([N+](=O)[O-])cc2)n1 | 36%
60 | CCCCS/C(=C(/C#N)C(N)=O)c1cc2c([nH]1)CCCC2 | 46%
61 | O=C(O)c1ccccc1C(=O)OC1CCc2ccccc2C1 (stereo not drawn) | 33%
62 | NC(=S)N/N=C1\c2ccccc2CCC1CCC1(O)CCc2ccccc2C1=O (stereo not drawn) | 83% (active)
63 | Cc1cccc2c(Cl)c3cccc(C)c3nc12 | 49%
64 | CC(C)OC(=O)NNc1c(Cl)cc(Cl)cc1Cl | 38%
65 | Nc1ccc2c(c1)C(=O)c1c(F)cccc1-2 | -30%
66 | N#CSCC1COc2ccccc2O1 (stereo not drawn) | 94% (active)
67 | Cc1ccc(S(=O)(=O)NC(=O)C2C(=O)CC3(CCCCC3)CC2=O)cc1 | 71% (active)
68 | CC1=NN(C(=O)c2ccccc2O)C(=O)/C1=C/c1ccco1 | 94% (active)
